Structures are written as SMILES. Results filed as inconclusive are left out. Active and inactive are the calls of the source. Unless noted, calls follow the shape of the dose curve; as a rule, active = well fitted curve in the direction sought with a large enough effect; inconclusive = small, poorly fitted or top-dose-only effect, or another doubt; inactive = no such curve, though single readings can be large; an effect the other way counts as inactive or inconclusive.

Data on ten compounds can be found in PubChem BioAssay (NCATS).

The target of experiment [1] is alpha-glucosidase (Oryza sativa, rice) (UniProt Q653V4). In words: Counterscreen for Glucocerebrosidase Inhibitors: qHTS Assay for Rice alpha-Glucosidase at pH 5.0 (AID 997).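 Also: 0% = full activity with enzyme and -100% = basal without enzyme.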 An outline of the steps:
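Endpoint fluorogenic assay at pH 5.0: compounds (0.7 nM to 77 uM) titrated against 4 nM rice enzyme and 400 uM 4-MU-alpha-glucoside for 20 min at room temperature; NaOH/glycine stop, read ex 365/em 440 nm, Hill-fitted AC50.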
For orientation: Counterscreens check selectivity or assay interference.

Experiment [2] is described as follows: qHTS Assay for Lipid Storage Modulators (AID 1519; calls by dose curve; as to activity change, negative = inhibition: % is scaled to controls: 0 for no effect and ±100 for the full control effect). The note with it: Drosophila S3 cells, BODIPY lipid droplet/cell ratio, laser cytometry, cells loaded with oleic acid. An outline of the steps: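 Cells seeded at 5,000 per well were treated with compounds over a concentration series and loaded with oleic acid (400 uM, as added). Lipid droplet fluorescence (488 nm excitation, 500-530 nm channel) was read by laser-scanning cytometry and normalized to 20 uM Triacsin C.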
On the technique in general: In qHTS, concentration-response curves come from the screen itself.

The target of experiment [3] is DNA repair nuclease/redox regulator APEX1 (Homo sapiens) (UniProt P27695). The experiment in a line: qHTS Validation Assay for Inhibitors of the Human Apurinic/apyrimidinic Endonuclease 1 (APE1) (AID 1705;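 also: TAMRA fluorescence gain over two minutes as APE1 cuts a quenched THF abasic duplex; % is scaled to controls: 0 for no effect and ±100 for the full control effect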). Put shortly: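 Substrate: 50 nM final fluorophore/quencher THF-abasic duplex. Enzyme preincubated with compounds 15 min, RT. Progress derived from fluorescence difference, third minus first kinetic read.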

Experiment [4] can be described thus: Counterscreen for APE1 Inhibitors: Fluorescent Dye Displacement Validation Assay (AID 1707).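 Also: plate controls were ThO with dsDNA and no compound for no effect and ThO without dsDNA for full effect.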 An outline of the steps:
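Reaction mixture of 250 nM Thiazole Orange and 50 nM double-stranded abasic-site DNA was dispensed, compounds were pin-transferred, and fluorescence was read at endpoint (480 nm ex, 540 nm em). Reduced fluorescence indicated dye displacement by DNA binding.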

In experiment [5] the target is Endonuclease 4 (Escherichia coli (strain K12)) (UniProt P0A6C1). The experiment in a line: Counterscreen for APE1 Inhibitors: qHTS Validation Assay for Inhibitors of Endonuclease IV (AID 1708). Also: % is scaled to controls: 0 for no effect and ±100 for the full control effect. An outline of the steps:
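Conditions: 2 nM enzyme, 50 nM TAMRA/BHQ-2 substrate, pH 7.5 Tris buffer with 2 mM MgCl2, RT. Compound preincubation 15 min; readout three fluorescence reads 60 s apart, third-minus-first.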

Experiment [6] in a line: qHTS for differential inhibitors of proliferation of Plasmodium falciparum line 7G8 (AID 1815).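 Also: parasite growth measured after three days of incubation.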 Also: potency is read from the fitted curve at half-maximal effect.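 As to activity change, negative = inhibition: plate controls were vehicle wells for no effect and reference inhibitor wells for full effect.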
Experiment [7] can be described thus: qHTS for differential inhibitors of proliferation of Plasmodium falciparum line GB4 (AID 1816).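 Also: parasite growth measured after 72 h incubation.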 Also: potency is read from the fitted curve at half-maximal effect.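 As to activity change, negative = inhibition: 0% = vehicle DMSO and -100% = reference inhibitor.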 To be noted: Potency: Plasmodium falciparum GB4 proliferation inhibition.
A short description of experiment [8]: qHTS for differential inhibitors of proliferation of Plasmodium falciparum line 3D7 (AID 1876). Also: potency is read from the fitted curve at half-maximal effect.
Experiment [9] in a line: qHTS for differential inhibitors of proliferation of Plasmodium falciparum line D10 (AID 1877).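 Also: parasites grown with compound for 72 h before DNA staining.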 Also: potency is read from the fitted curve at half-maximal effect.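 As to activity change, negative = inhibition: plate controls were vehicle wells for no effect and reference inhibitor wells for full effect.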
A short description of experiment [10]: qHTS for differential inhibitors of proliferation of Plasmodium falciparum line Dd2 (AID 1882). Also: nearly all actives have a fitted effect of over 65% in size. Also: potency is read from the fitted curve at half-maximal effect.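 As to activity change, negative = inhibition: plate controls were DMSO vehicle for no effect and 0.29 µM artemisinin for full effect.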 To be noted: Potency: Plasmodium falciparum Dd2 proliferation inhibition. An outline of the steps: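 SYBR Green DNA fluorescence (ex 485, em 535 nm) after overnight lysis quantifies parasite growth; compound exposure lasted 72 h at 37 C on infected red cells at 2.5% hematocrit, 0.3% parasitemia (final). Artemisinin 0.29 uM and vehicle wells define normalization.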

Experiment [11] in a line: qHTS for differential inhibitors of proliferation of Plasmodium falciparum line W2 (AID 1883).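 Also: parasites grown with compound for 72 h before lysis and staining.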 Also: potency is read from the fitted curve at half-maximal effect.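 As to activity change, negative = inhibition: 0% = vehicle wells and -100% = control inhibitor wells.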 The note with it: Potency: Plasmodium falciparum W2 proliferation inhibition.
Experiment [12] is described as follows: qHTS for differential inhibitors of proliferation of Plasmodium falciparum line HB3 (AID 1886).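 Also: parasites grown with compound for 72 h before SYBR Green readout.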 Also: potency is read from the fitted curve at half-maximal effect.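 As to activity change, negative = inhibition: plate controls were vehicle for no effect and reference inhibitor for full effect.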 The note with it: Potency: Plasmodium falciparum HB3 proliferation inhibition.
The target in experiment [13] is ATP-dependent DNA helicase Q1 (Homo sapiens) (UniProt P46063). The experiment in a line: qHTS Validation Assay for Inhibitors of RecQ-Like Dna Helicase 1 (RECQ1) (AID 2353).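 Also: plate controls were DMSO vehicle for no effect and enzyme-free control for full effect.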 An outline of the steps: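 RECQ1T1 50 nM; forked duplex (20 bp + 30-nt ss tails) 200 nM, ATP 2 mM final; pH 8.0, 2 mM MgCl2, 2.5 ug/ml poly(dI-dC); 15 min compound preincubation; discontinuous kinetic read over 2 h at RT.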

The target in experiment [14] is Ferritin light chain (Equus caballus) (UniProt P02791). In words: qHTS Validation Assay for Identification of Novel General Anesthetics (AID 2323). Also: % is scaled to controls: 0 for no effect and ±100 for the full control effect. Put shortly: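 Normalized fluorescence response, scaled between free 1-AMA and 1-AMA/apoferritin complex, fitted to a four-parameter Hill equation for concentration-effect values. Binding mix: 10 uM horse-spleen apoferritin, 50% saturated 1-AMA in PBS; read 380/535 nm after 10 min.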

Experiment [15] in a line: qHTS Assay for Modulators of Human Peripheral Myelin Protein 22 (PMP22) Expression/Activity (AID 1967; active = well fitted curve in the direction sought with a large enough effect in the signal ratio; the % refers to the signal ratio;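 also: 0% = untreated cells and 100% end not stated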). Put shortly: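 Engineered MSC80 cells, Pmp22-promoter green and EF-alpha red luciferase reporters; 24h compound treatment at 37 °C. Concentration-response fits on green, red and ratio signals, each overlap-corrected, with %Activity normalized to untreated wells.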
Experiment [16] has as its target RecQ-like DNA helicase BLM (Homo sapiens) (UniProt P54132). The experiment in a line: qHTS Validation Assay for Inhibitors of Bloom's syndrome helicase (BLM) (AID 2364).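 Also: plate controls were DMSO vehicle for no effect and enzyme-free control for full effect.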 An outline of the steps:
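50 nM BLM preincubated 15 min at room temperature with compound in pH 8.0 Tris buffer containing 2.5 ug/ml poly(dI-dC); started with 200 nM TAMRA/BHQ-2 forked duplex and 2 mM ATP (final). Unwinding read as TAMRA fluorescence increase, two reads 2 h apart.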

ATP-dependent DNA helicase Q1 (Homo sapiens), sequence (P46063 whole entry, looked up): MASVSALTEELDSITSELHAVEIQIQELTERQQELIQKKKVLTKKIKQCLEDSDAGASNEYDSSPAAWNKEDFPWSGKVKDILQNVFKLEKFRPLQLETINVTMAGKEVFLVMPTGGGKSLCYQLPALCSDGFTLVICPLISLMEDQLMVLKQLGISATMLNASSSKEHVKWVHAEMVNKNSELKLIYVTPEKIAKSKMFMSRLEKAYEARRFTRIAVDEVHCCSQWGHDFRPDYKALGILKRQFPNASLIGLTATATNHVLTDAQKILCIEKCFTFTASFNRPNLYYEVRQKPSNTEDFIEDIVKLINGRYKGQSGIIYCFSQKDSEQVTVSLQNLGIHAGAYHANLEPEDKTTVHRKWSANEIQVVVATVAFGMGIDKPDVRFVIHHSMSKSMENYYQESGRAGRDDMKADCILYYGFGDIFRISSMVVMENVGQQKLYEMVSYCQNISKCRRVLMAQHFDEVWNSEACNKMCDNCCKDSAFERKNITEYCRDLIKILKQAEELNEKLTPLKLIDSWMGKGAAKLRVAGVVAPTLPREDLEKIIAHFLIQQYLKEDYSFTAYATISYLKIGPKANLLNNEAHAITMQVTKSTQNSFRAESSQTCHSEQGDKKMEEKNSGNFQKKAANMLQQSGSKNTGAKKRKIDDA
DNA repair nuclease/redox regulator APEX1 (Homo sapiens), sequence (P27695 whole entry, looked up): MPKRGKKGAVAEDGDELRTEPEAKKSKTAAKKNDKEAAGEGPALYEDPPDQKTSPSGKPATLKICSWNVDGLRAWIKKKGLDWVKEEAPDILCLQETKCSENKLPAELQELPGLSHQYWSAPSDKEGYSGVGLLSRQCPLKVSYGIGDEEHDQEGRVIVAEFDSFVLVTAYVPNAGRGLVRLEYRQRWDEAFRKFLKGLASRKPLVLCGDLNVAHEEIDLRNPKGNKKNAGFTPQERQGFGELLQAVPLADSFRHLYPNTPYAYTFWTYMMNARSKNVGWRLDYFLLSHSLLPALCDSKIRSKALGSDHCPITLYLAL
Ferritin light chain (Equus caballus), sequence (P02791 2-175 limits assumed): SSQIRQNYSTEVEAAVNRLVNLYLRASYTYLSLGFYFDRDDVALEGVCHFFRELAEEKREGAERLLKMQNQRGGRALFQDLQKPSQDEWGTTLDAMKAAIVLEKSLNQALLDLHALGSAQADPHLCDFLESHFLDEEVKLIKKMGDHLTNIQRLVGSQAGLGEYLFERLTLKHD
RecQ-like DNA helicase BLM (Homo sapiens), sequence (P54132 whole entry, looked up): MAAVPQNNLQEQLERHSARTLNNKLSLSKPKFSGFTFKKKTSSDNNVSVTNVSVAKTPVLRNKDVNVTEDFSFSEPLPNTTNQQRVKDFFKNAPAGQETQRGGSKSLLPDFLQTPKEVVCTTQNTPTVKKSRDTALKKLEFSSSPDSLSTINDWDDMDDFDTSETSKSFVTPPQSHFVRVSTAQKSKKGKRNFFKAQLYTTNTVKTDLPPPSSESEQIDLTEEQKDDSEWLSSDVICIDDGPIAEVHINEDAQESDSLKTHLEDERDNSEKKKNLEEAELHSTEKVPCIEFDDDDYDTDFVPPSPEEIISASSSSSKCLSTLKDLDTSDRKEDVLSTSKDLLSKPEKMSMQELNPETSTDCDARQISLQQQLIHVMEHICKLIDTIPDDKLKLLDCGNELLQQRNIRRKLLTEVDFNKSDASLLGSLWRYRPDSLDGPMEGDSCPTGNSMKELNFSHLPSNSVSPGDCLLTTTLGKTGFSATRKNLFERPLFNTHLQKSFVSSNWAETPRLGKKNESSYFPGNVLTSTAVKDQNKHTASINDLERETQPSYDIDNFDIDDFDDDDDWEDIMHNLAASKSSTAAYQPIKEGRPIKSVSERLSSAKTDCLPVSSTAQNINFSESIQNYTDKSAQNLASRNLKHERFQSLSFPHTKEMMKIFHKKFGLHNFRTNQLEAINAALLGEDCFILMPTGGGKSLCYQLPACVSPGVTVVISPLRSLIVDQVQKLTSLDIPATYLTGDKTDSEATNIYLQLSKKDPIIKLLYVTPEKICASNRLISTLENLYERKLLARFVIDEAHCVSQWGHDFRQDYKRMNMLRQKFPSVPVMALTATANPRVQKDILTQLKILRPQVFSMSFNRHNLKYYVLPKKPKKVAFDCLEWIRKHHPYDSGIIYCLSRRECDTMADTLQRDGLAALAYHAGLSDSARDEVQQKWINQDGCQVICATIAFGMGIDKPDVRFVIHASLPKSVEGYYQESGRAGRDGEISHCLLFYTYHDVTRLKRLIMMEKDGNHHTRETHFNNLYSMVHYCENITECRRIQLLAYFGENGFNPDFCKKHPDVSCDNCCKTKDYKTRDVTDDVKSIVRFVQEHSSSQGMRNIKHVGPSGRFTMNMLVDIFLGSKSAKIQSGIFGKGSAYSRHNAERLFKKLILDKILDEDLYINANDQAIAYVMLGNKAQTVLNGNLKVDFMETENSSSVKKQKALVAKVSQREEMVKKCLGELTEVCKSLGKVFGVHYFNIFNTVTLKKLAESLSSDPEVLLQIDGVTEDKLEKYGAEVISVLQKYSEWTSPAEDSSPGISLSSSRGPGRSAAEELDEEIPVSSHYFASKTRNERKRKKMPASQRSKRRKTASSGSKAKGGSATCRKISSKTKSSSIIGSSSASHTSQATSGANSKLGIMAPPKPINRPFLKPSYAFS

On to `CCN1C(=O)C=CC1=O`, for which, in experiment [1], the result was inactive. For the same compound, the activity change, negative = inhibition in experiment [2] (at 57.5 µM (top of the series)) is 0.136% (inactive). Further, the max response in [2] (measured here: cell count channel max response) was -19.7%; in [2] (measured here: lipid channel max response) it was -18.9%. Moreover, the Potency entry in experiment [3], in [4], in experiment [5], in experiment [6], in experiment [7] and in [8] was “inactive” throughout. Besides, the Potency entry in experiment [9], in experiment [10], in experiment [11], in experiment [12] and in experiment [13] was “inactive” each time.
In the case of `CCCCCCCC/C=C\CCCCCCCC(=O)NCCc1ccc(O)c(O)c1`, the call in [1] was inactive. Also, the Potency entry in experiment [3] and in [13] was “inactive” throughout. For the same compound, the Potency is 7.08 µM (active) in experiment [6]; 11.2 µM (active) in experiment [7]; 8.91 µM (active) in experiment [8]; 8.91 µM (active) in experiment [10]; 7.94 µM (active) in experiment [11]; 12.6 µM (active) in experiment [12].
With `CCC1(O)CC2CN(CCc3c([nH]c4ccccc34)[C@@](C(=O)OC)(c3cc4c(cc3OC)N(C)C3[C@]45CCN4CC=C[C@@](CC)([C@@H](OC(C)=O)[C@]3(O)C(=O)OC)[C@H]45)C2)C1` (some centres undefined), the Potency entry in experiment [4] and in [14] was “inactive” throughout. Also, the Potency in experiment [6] is 1.12 µM (active); in experiment [7], 2.51 µM (active); in experiment [8] it was 0.631 µM (active); in experiment [9], 5.01 µM (active); in experiment [10] it was 0.398 µM (active); in [11], 0.794 µM (active). Besides, the Potency in experiment [12] is 2.82 µM (active).
For the compound `Nc1ncnc2c1c(-c1ccc(Oc3ccccc3)cc1)cn2C1CCCC1`, the compound was classed as inactive in experiment [1]. The Potency result in experiment [3], in experiment [4] and in experiment [13] was “inactive” each time. For the same compound, the Potency in experiment [6] is 4.47 µM (active); in [7], 2.51 µM (active); in experiment [8] it was 10 µM (active); in experiment [9] it was 12.6 µM (active); in experiment [10], 7.94 µM (active); in experiment [11], 3.55 µM (active). The Potency in experiment [12] was 12.6 µM (active).
In the case of `Nc1nc2ccc(Cl)cc2c2nc(-c3ccco3)nn12`, the outcome in experiment [1] was inactive. Moreover, the Potency entry in experiment [3], in [4], in [5] and in [13] was “inactive” throughout.
With `CCCCC[C@H](CC(=O)NO)C(=O)N[C@H](C(=O)N1CCC[C@H]1CO)C(C)C`, the Potency entry in experiment [3], in [4], in experiment [14] and in experiment [13] was “inactive” each time. In addition, the Potency in experiment [6] is 2.24 µM (active); in experiment [7], 2 µM (active); in experiment [8], 1.78 µM (active); in [9], 1.58 µM (active); in experiment [10], 3.55 µM (active); in experiment [11], 2.51 µM (active). In [12], the Potency is 2.82 µM (active).
As for `CC(C)(C)c1cc(/C=C(\C#N)C(N)=S)cc(C(C)(C)C)c1O`, the call in experiment [1] was inactive. Further, the Potency entry in experiment [4], in [5] and in experiment [13] was “inactive” throughout. The Potency is 7.94 µM (active) in experiment [6]; 7.94 µM (active) in experiment [7]; 4.47 µM (active) in [8]; 8.91 µM (active) in experiment [9]; 8.91 µM (active) in experiment [10]; 2.82 µM (active) in experiment [11]. For the same compound, in experiment [12], the Potency was 6.31 µM (active).
On to `CC(/C=C/c1cccc(Oc2ccc(F)cc2)c1)N(O)C(N)=O` (centres undefined), for which the Potency result in experiment [3], in experiment [4] and in experiment [13] was “inactive” in each case. In [11], the Potency was 10 µM (active).
For `CCCCOc1cc(CC2CNC(=O)N2)ccc1OC` (centres undefined), the Potency entry in [3], in experiment [4], in experiment [8], in experiment [9], in experiment [10] and in experiment [12] was “inactive” in each case. In addition, the Potency entry in experiment [14], in experiment [13] and in experiment [16] was “inactive” in each case. The outcome in experiment [15] was inactive.
On to `O=C(O)c1ccccc1Nc1cccc(OCc2ccc3ccccc3n2)c1`, for which, in experiment [1], the result was inactive. Besides, the Potency result in [3], in experiment [4], in experiment [8], in [9], in experiment [10] and in experiment [12] was “inactive” each time. Further, the Potency entry in experiment [14] and in experiment [13] was “inactive” each time.
